Laboratory results from PMC4336329 (PLoS ONE, 2015).
Among all 310,000 compounds or so, about 14,000 (4.5%) showed an effect of 50% or more. The effect is printed as a negative number. This excerpt belongs to a sample that is enriched for strong results.

biological target: human ether-à-go-go-related gene (hERG) potassium channel (human, UniProt Q12809); assay: primary screen, population patch clamp on CHO cells stably expressing hERG; higher = less effect of the substance
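Note: peak tail current of the secondary pulse compared with the same well before compound.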

Chain of human ether-à-go-go-related gene (hERG) potassium channel (Q12809 whole entry, looked up): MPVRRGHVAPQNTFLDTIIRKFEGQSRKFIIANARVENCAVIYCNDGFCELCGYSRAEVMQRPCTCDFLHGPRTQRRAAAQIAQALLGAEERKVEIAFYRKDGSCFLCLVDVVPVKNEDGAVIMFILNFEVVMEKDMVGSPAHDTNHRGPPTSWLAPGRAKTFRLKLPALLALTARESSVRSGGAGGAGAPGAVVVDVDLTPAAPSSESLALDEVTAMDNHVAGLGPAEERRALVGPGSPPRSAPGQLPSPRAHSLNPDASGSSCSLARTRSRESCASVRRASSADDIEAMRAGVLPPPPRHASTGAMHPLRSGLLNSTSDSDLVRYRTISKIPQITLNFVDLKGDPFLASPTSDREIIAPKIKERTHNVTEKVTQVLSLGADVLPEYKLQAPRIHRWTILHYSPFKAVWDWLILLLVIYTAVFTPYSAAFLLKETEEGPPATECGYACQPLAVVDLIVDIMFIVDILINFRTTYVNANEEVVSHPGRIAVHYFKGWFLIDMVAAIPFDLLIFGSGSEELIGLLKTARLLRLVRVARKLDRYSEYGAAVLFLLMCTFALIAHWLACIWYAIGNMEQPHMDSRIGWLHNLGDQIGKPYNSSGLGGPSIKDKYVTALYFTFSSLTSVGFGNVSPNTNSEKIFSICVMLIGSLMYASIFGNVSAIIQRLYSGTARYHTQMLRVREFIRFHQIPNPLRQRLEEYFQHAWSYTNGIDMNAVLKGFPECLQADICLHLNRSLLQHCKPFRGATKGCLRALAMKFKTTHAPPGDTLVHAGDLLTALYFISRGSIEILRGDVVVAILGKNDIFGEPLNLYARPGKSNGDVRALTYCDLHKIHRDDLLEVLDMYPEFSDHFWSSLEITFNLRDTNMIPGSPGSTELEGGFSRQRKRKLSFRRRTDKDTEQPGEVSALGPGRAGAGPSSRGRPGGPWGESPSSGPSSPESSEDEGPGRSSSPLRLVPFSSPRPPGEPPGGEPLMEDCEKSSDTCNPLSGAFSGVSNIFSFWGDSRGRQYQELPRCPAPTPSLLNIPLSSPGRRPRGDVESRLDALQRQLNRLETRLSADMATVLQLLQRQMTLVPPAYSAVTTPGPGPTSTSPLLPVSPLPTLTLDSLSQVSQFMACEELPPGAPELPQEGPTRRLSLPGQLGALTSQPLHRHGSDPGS

SMILES	hERG current change (%, negative = inhibition) at 10uM
Cn1c(=O)n(Cc2ccccc2)c(=O)c2c1nc1n2CCCN1Cc1ccccc1	-31.1%
O=C(Nc1cc(Cl)ccc1-n1cncn1)c1cc(S(=O)(=O)N2CCOCC2)ccc1F	-34.7%
CC(C)Cc1cc(C(=O)N2CCN(C(c3ccccc3)c3ccccc3)CC2)no1	0.0803%
O=C(Nc1c2c(nn1-c1ccccc1)CS(=O)C2)c1ccc(Br)o1 (stereo not shown)	1.07%
CN(C)CC/C=C1/c2ccc(F)cc2Sc2ccc(Cl)cc21.Cl	5.06%
O=C1CCCN1CCCNS(=O)(=O)c1cccc(F)c1	25.9%
CC(C)Cn1c(=O)c2c(nc3n2CCCN3Cc2ccccc2)n(C)c1=O	-50%
COc1ccc(OC)c(-n2cnc3cc(C(=O)O)ccc32)c1	3.06%
CC1=C(C(=O)Nc2ccccc2)C(c2cccs2)NC(=O)N1 (stereo not shown)	15.6%
Cc1ccc(S(=O)(=O)N2CCOCC2)cc1NC(=O)C(c1ccc(Cl)cc1)C(C)C (stereo not shown)	1.8%
COCCNC(=O)C1CCN(S(=O)(=O)c2c(C)noc2/C=C/c2cccs2)CC1	-34.7%
CC1=C(C(=O)N(C)C)C(c2ccccc2OC(F)F)NC(=O)N1 (stereo not shown)	3.49%
O=C(c1ccc(-c2ccccc2)cc1)C1CCCN(Cc2ccncc2)C1 (stereo not shown)	-62.6%
COc1ccc(OC)c(NC(=S)NCc2cccnc2)c1	8.59%
CCN1CCSc2ccc(C(=O)NCc3ccccc3F)cc21	-20.8%
O=C(N/N=C/c1ccc(F)cc1)c1cccc(NC(=O)c2ccc(F)cc2)c1	-4.54%
O=C(C1CCCC1)N1CCC(CC2CC(c3ccc(Cl)cc3)=NO2)(C(=O)NCC2CCCCC2)CC1 (stereo not shown)	-24.1%
Cc1ccc(-c2csc(NC(=O)c3cc([N+](=O)[O-])ccc3N3CCOCC3)n2)cc1	15.4%
CC(=O)c1sc(NC(=O)C2CC(=O)N(Cc3ccco3)C2)nc1-c1ccccc1 (stereo not shown)	-59.4%
COc1cccc(NC(=O)[C@H](NC(=O)[C@@H]2Cc3ccccc3CN2)c2ccccc2)c1	-76.4%

SMILES	hERG current change (%, negative = inhibition) at 10uM
CCCCN(CCCC)c1nc(-c2ccncc2)nc2ccccc12	-0.281%
CCN(Cc1ccccc1)C(=O)CCS(=O)(=O)c1ccc2c(c1)n(C)c(=O)c(=O)n2C	-15%
CCN(CC)CCOC(=O)C(c1ccccc1)c1ccccc1.Cl	-52.2%
CCC(=O)c1ccc(OCC(=O)Nc2ccccc2C(=O)NC2CC2)cc1	-6.53%
CC(C)c1ccc(NC(=O)c2ccc(Br)o2)cc1	3.82%
CSc1cc(C)n(-c2ccc(Cl)cc2)c(=S)c1C(C)=O	-33.9%
COc1ccc(C(=O)CSc2ccc(-c3ccco3)nn2)cc1	-78.1%
CCOC(=O)N1CCC(NC(=O)c2oc3c(C)c(C)ccc3c2C)CC1	-32.2%
Cc1ccc(C(=O)N/C(=C/c2cccs2)C(=O)NCC2CCCO2)cc1 (stereo not shown)	-9.01%
CCc1nc(N2CCC(C)CC2)c2oc3ccccc3c2n1.Cl	5.55%
O=S(=O)(/C=C/c1ccccc1)N1CCN(c2ccccc2)CC1	-2.08%
CN1C(=O)C(CC(=O)Nc2ccc(F)cc2)N(CCCc2ccccc2)C1=S (stereo not shown)	0.0595%
CCc1ccc(NC(=O)C/C(C)=N/NC(=O)COc2ccc(C)cc2Br)cc1	-30.5%
COc1cccc(CNc2ncnc3cc(OC)c(OC)cc23)c1	-11.6%
CC(CCC(=O)Nc1nncs1)C(=O)O (stereo not shown)	-6.61%
CC(C)c1ccc(NC(=O)CSc2ncccc2C(=O)Oc2cccc([N+](=O)[O-])c2)cc1	8.39%
Cc1cc(NC(=O)/C=C\C(=O)O)c([N+](=O)[O-])cc1C	11.6%
CC(C)(C)CN1CCN(Cc2c[nH]c3ccccc23)CC1CCO (stereo not shown)	15.5%
O=Cc1cn(CC(O)CN2CCCCC2)c2ccccc12 (stereo not shown)	27.3%
CCN(CC)CCCN(C(=O)c1ccco1)c1nc(-c2ccc(Cl)cc2)cs1.Cl	-71.2%

SMILES	hERG current change (%, negative = inhibition) at 10uM
COc1ccc(C(=O)N(C)C2CCCCC2)cc1S(=O)(=O)N1CCOCC1	-3.28%
CCN(C(=O)COC(=O)c1cc(S(=O)(=O)Nc2c(C)n(C)n(-c3ccccc3)c2=O)ccc1Cl)C1CCCCC1	-49.9%
Cc1ccc(-n2cc(CNCC3CC(=O)N(C4CC4)C3)c(-c3cccc(C)c3)n2)cc1 (stereo not shown)	-71.9%
CCOC(=O)C1(CCC(C)C)CC(CSc2nc3ccccc3[nH]2)OC1=O (stereo not shown)	-25.2%
CCCCCN1C=CC(=C2C(=O)c3ccccc3C2=O)C=C1	-61%
COc1ccc(OC(=O)c2cccc([N+](=O)[O-])c2)c(C(=O)/C=C/c2cccs2)c1	3.99%
NC(=O)CSc1nnc(-c2cccs2)n1Cc1ccco1	-13.9%
c1ccc2nc3c(nc2c1)CCCC3	17.2%
CCOc1ccc(C(=O)CCN2CCCCCC2)cc1.Cl	-38.4%
CC1CN(c2nc3ccccc3cc2-c2ccccc2)CC(C)O1 (stereo not shown)	-1.86%
CCOC(=O)C1(Cc2cccc(OC)c2)CCN(Cc2csc(C(C)=O)c2)CC1	-41.1%
CCCCn1c(O)c(C=NC2CCCCC2N)c(=O)[nH]c1=O (stereo not shown)	5.96%
CCCNC(=O)c1ccc(N2CCC3(CC2)CC(c2ccc(Cl)cc2)=NO3)c([N+](=O)[O-])c1	-74.7%
O=C(O)C1CSC(c2ccccc2Cl)N1C(=O)c1ccc(Cl)cc1 (stereo not shown)	14.9%
Cc1ccc(CC(=O)Nc2ncc([N+](=O)[O-])s2)cc1	32.5%
Cc1oc2c(Cl)c(Cl)c(O)c(CN(C)C)c2c1C(=O)c1ccc(Cl)cc1	-1.39%
CC(NC(=O)c1ccco1)c1nc(-c2ccccc2Cl)no1 (stereo not shown)	3.9%
Cl.NCC(O)(c1ccc(Cl)cc1)c1ccc(Cl)cc1	-5.47%
